Results on 39 compounds are retold here after PubChem BioAssay AID504727 (Broad Institute, 2011).

Structures are written as SMILES. Where “and” joins values, the source holds several entries; their conditions need not be identical. Equal entries are not always repeated. Calls of active or inactive are those of the source.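 How the source made its calls: active means fitted half-maximal concentration AC50 at or below ten times the highest valid tested dose, with signal falling as DNA is displaced (actives reach about 34 µM in these data); inconclusive means flat fit at moderate signal loss, or poor fit quality; inactive means the rest, including signal rising instead of falling.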

This test in a line: DNA intercalators displacing acridine orange, dose response, artefact control for KSHV LANA DNA-binding inhibitor project, biochemical, fluorescence polarization, cherry-picked samples, set 2 (AID 504727). The conditions noted are these: AC50: Acridine orange-DNA displacement; series mostly up to 35 µM.
As to `C=CC1=C(C(=O)O)N2C(=O)[C@@H](NC(=O)/C(=N/OCC(=O)O)c3csc(N)n3)[C@H]2SC1`, the AC50 (usually the concentration at which the activity in the assay is half-maximal) was “inactive”.

As to `O=C(Nc1ccccc1F)c1coc(=O)c(Br)c1`, the AC50 entry is “inactive”.

With `CCOc1ccc(S(=O)(=O)N(C)c2ccc(OCC(=O)NC3=NCCS3)cc2)cc1`, the AC50 result was “inactive”.

`COc1ccc2ccccc2c1C(O)c1nccn1C` (centres undefined): the AC50 is 4.01 µM (active).

With `COc1cc(C(=S)N2CCN(c3cccc(Cl)c3)CC2)ccc1O`, the AC50 result was “inactive”.

Consider `COC(=O)C1=C(N)OC2=C(C(=O)CCC2)C1c1cccs1` (centres undefined), for which the AC50 entry was “inactive”.

As for `O=C1c2c(O)ccc(O)c2C(=O)c2c(NCCNCCO)ccc(NCCNCCO)c21`, the AC50 was 1.34 µM (active) and 2.32 µM (active).

In the case of `COc1cc(NC(=O)c2ccc(CNc3c(N4CCCC4)c(=O)c3=O)cc2)cc(OC)c1OC`, the AC50 result is “inactive”.

With `Cc1noc(C)c1CSCC(=O)Nc1nc2c(F)cc(F)cc2s1`, the AC50 entry was “inactive”.

Consider `Cc1ccc(N2CC(C(=O)Nc3nnc(SCC(=O)Nc4nc(C)cs4)s3)CC2=O)cc1` (centres undefined), for which the AC50 result is “inactive”.

As to `COc1cccc(NC(=S)N2CCN(C(c3ccccc3)c3ccccc3)CC2)c1`, the AC50 entry is “inactive”.

As to `COc1ccccc1CNC(=O)C(=O)NCC1CCCN1S(=O)(=O)c1cccs1` (centres undefined), the AC50 entry is “inactive”.

`CC1CCCN(C(=O)C(=O)c2cn(CC(=O)N3CCCCCC3)c3ccccc23)C1` (centres undefined): the AC50 result was “inactive”.

On to `COc1ccc(C(=O)c2ccsc2N)cc1`, for which the AC50 entry is “inactive”.

`Cc1cccnc1NC1(C(F)(F)F)N=C2SCCN2C1=O` (centres undefined): the AC50 entry was “inactive”.

On to `Cc1cc(/C=N/Nc2ccc([N+](=O)[O-])cn2)c(C)n1-c1cccc(C(=O)O)c1`, for which the AC50 result is “inactive”.

On to `Cc1cccc(N(Cc2ccccc2)C(=O)C2CCN(C(=O)c3ccccc3C)CC2)c1`, for which the AC50 entry was “inactive”.

With `Cc1ccc(C(=O)O)cc1N1C(=O)c2cccc3c([N+](=O)[O-])ccc(c23)C1=O`, the AC50 result is “inactive”.

With `CC(C)c1ccc(NC(=O)Cn2c(=O)oc3cccnc32)cc1`, the AC50 result is “inactive”.

On to `Cc1cc(Cl)ccc1N1C(=O)CC(NNC(=O)c2cccnc2)C1=O` (centres undefined), for which the AC50 entry was “inactive”.

As to `C=CC[C@@H](CC(=O)N(CCO)Cc1ccccc1)C(=O)NC[C@H](OC(=O)[C@@H](CC=C)CC(=O)OC(C)(C)C)c1ccccc1`, the AC50 result was “inactive”.

On to `Cc1ccc(/C=C/S(=O)(=O)N2CCC(C(=O)O)CC2)cc1`, for which the AC50 result is “inactive”.

Take `O=C1NC(=S)S/C1=C\C=C\c1ccc([N+](=O)[O-])o1`: the AC50 result was “inactive”.

Turning to `CCOC(=O)CCCn1c(C)nc(=O)c(-c2ccccc2)c1C`, the AC50 entry is “inactive”.

For the compound `O=C(CN1C(=O)NC2(CCCC2)C1=O)Nc1ccccc1-c1ccccc1`, the AC50 entry is “inactive”.

With `Cc1c(NC(=O)CCC2CCCCC2)cc(C(=O)N2CCOCC2)cc1[N+](=O)[O-]`, the AC50 entry was “inactive”.

Take `O=C(O)c1ccc2c(c1)[C@@H]1C=CC[C@@H]1[C@H](c1ccccn1)N2`: the AC50 entry was “inactive”.

With `CCCCNc1c2c3c(cccc3n(C)c1=O)C(=O)c1ccccc1-2`, the AC50 is 2.25 µM (active).

As to `Nc1c(/C=C2/C=CC(=O)C(O)=C2)c(=O)nc2sc(CC(=O)N3CCCC3)nn12`, the AC50 result was “inactive”.

In the case of `O=C(NCCCO)c1ccc2nc(-c3ccco3)c(-c3ccco3)nc2c1`, the AC50 result was “inactive”.

For `O=S(=O)(O)c1cccc2cccc(Nc3ccccc3)c12`, the AC50 result was “inactive”.

`CC(C)CC(=O)Nc1nnc(CSCc2ccc(F)cc2)s1`: the AC50 result was “inactive”.

For the compound `O=C(O)Cc1ccc(N=Nc2c(O)c(C(=O)O)cc3ccccc23)cc1`, the AC50 result is “inactive”.

As to `Fc1ccc(C2=CC(c3ccc(Br)o3)n3ncnc3N2)cc1` (centres undefined), the AC50 was 11.7 µM (active).

Consider `COc1cc2c(cc1OC)-c1cc3ccc4c(c3c[n+]1CC2)OCO4`, for which the AC50 is 32.2 µM (active).

In the case of `CN(C)c1ccc(/C=C/C(=O)c2ccc(O)cc2)cc1[N+](=O)[O-]`, the AC50 entry is “inactive”.

Turning to `CC(=O)c1ccc2c(c1)C1C=CCC1C(C(=O)O)N2` (centres undefined), the AC50 result is “inactive”.

As to `CCOC(=O)[C@H]1[C@H]2COc3cc(OC)ccc3[C@@H]2N2C(=O)CN(Cc3ccc(OC)cc3)C(=O)[C@@]12C`, the AC50 result was “inactive”.

Turning to `Cc1cc(NS(=O)(=O)c2ccc(Nc3nc(-c4sc(N)nc4C)cs3)cc2)no1`, the AC50 entry was “inactive”.
